Bioassay records: PubChem, National Center for Advancing Translational Sciences (NCATS)
MCF10A rerep: DNA re-replication induction in MCF 10a cells | MCF 10A DNA re-replication, Hoechst nuclear intensity, 48 h | Potency, µM (doses to about 46.1 µM), hits mostly activators | hit rate 2.9% among 350,000; also: nearly all actives have a fitted effect of over 50% in size
KB-V1 MDR tox: kills drug-selected multidrug resistant KB-V1 cells. KB-V1 MDR cells viability, CellTiter-Glo, 72 h. Potency, µM (highest dose often 46.1 µM), actives largely listed as cytotoxic. hit rate 3.4% among 400,000. AID 1347076; also: nearly all actives have a fitted effect of over 60% in size
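In this primary screen, KB-V1 cells overexpressing P-gp are incubated with library compounds (lowest to highest concentration) for 72 h at 37 degrees C before a luminescent ATP viability read.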
KB-3-1 tox: kills parental KB-3-1 adenocarcinoma cells; hit rate 1.4% among 400,000; AID 1347075; KB-3-1 viability, CellTiter-Glo ATP luminescence, 72 h; Potency, µM (titrated, usually from 46.1 µM), usual class: cytotoxic; also: nearly all actives have a fitted effect of over 60% in size
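Screening of KB-3-1 cells (DMEM, 10% FBS, phenol-red free) ran from lowest to highest compound concentration; after 72 h at 37 °C viability was read luminescently and curves fitted.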
IL1B secr inh: inflammasome signaling inhibition, IL-1 beta readout; THP-1 LPS/ATP IL-1B secretion, AlphaLISA, 16 h; active compounds read low; activity change, % at 57.5 µM; hit rate 4.7% among 360,000; in the data active = activity change below about -50%; inconclusive = mostly about -30% to -49%
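THP-1 cells pretreated 1 hr with compounds (up to 57.5 uM final), then stimulated with LPS (250 ng/mL final) plus ATP (1.25 mM final); secreted IL-1B measured by AlphaLISA after 16 hr, decreased signal indicating inhibition.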
SW480 rerep: DNA re-replication induction in SW480 cells. SW480 DNA re-replication, Hoechst DNA content imaging, 48 h. Potency, µM (series often up to 46.1 µM), actives largely listed as activators. hit rate 1.8% among 340,000; also: nearly all actives have a fitted effect of over 55% in size
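250 cells/well; 23 nL cpd via pin tool; 48 hr, 37 C, 5% CO2; Hoechst 40 min; imager read of total nuclear intensity, ex 405/em 500-530 nm.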
Each line names hits and unclear results; the compound was inactive in the other large screens. An excerpt weighted towards active compounds, which were near 9.9% of everything screened. Unless noted, calls follow the shape of the dose curve; as a rule, active = well fitted curve in the direction sought with a large enough effect; inconclusive = small, poorly fitted or top-dose-only effect, or another doubt; inactive = no such curve, though single readings can be large; an effect the other way counts as inactive or inconclusive.

O=S(=O)(CCSc1nc2ccccc2s1)c1nc2ccccc2s1	MCF10A rerep inconclusive, KB-V1 MDR tox inconclusive, KB-3-1 tox inconclusive, IL1B secr inh -100, SW480 rerep inconclusive
Cc1ccc(C)c(NC(=O)CN(C)C(=O)c2ccc3[nH]c4c(c3c2)CC(C)CC4)c1 (centres undefined)	KB-V1 MDR tox inconclusive, IL1B secr inh -54
COc1ccc2[nH]c3nc(SCC(=O)Nc4cccc(NC(C)=O)c4)nnc3c2c1	MCF10A rerep 20.6µM, KB-V1 MDR tox inconclusive, IL1B secr inh -51.6
CCc1n[nH]c(=S)n1/N=C/c1c(C)nn(-c2ccccc2)c1Cl	KB-V1 MDR tox 1.3µM, KB-3-1 tox inconclusive
Cc1ccccc1Cn1nc(C)c(NC(=O)c2cc3nc(-c4ccco4)cc(C(F)(F)F)n3n2)c1C	KB-V1 MDR tox inconclusive, KB-3-1 tox inconclusive, IL1B secr inh inconclusive, SW480 rerep inconclusive
NCCCC[C@H]1CNC(=S)N1CCc1cc(C(F)(F)F)cc(C(F)(F)F)c1	IL1B secr inh -50.9
CC1(C(=O)NS(=O)(=O)c2cccc(Cl)c2)CCN1C(=O)C1CCCCC1 (centres undefined)	none (no result: MCF10A rerep, SW480 rerep)
Cc1ccc(CSc2nnc(CNc3ccc(F)cc3)o2)cc1	none
COc1cccc2c1OCC(C(=O)OCc1cccnc1)=C2	IL1B secr inh -53
O=C(NCC1CCCO1)c1c[nH]c2ccc(S(=O)(=O)Nc3ccc(F)cc3F)cc2c1=O (centres undefined)	none (no result: MCF10A rerep, IL1B secr inh, SW480 rerep)
C#CCN1C(=O)C(O)(CC(=O)c2ccc(OC)c(OC)c2)c2ccccc21 (centres undefined)	MCF10A rerep inconclusive, KB-V1 MDR tox 18µM, KB-3-1 tox inconclusive, SW480 rerep inconclusive
CC(=O)N1CCCC(C(=O)c2ccc(Oc3ccccc3)cc2)C1 (centres undefined)	KB-V1 MDR tox inconclusive, IL1B secr inh inconclusive
Cc1cc(O)c2c(c1)CC1C3CCC4CC(=O)CCC4(C)C3CC(=O)C21C (centres undefined)	MCF10A rerep 16µM, KB-V1 MDR tox inconclusive, KB-3-1 tox inconclusive, SW480 rerep inconclusive
COc1c(Cl)cnn(-c2ccc(C)cc2)c1=O	MCF10A rerep inconclusive, SW480 rerep inconclusive
Cc1nc2c(ccc3nc(NC(=O)C(c4ccccc4)c4ccccc4)sc32)s1	MCF10A rerep 16.4µM
CCN(CC)c1ccc(/C=c2\sc3nc4ccccc4n3c2=O)c(O)c1	MCF10A rerep 2.6µM, KB-3-1 tox inconclusive, SW480 rerep 15µM
C[C@H]1[C@H](C)CC[C@]2(C)CC[C@]3(C)C(=CC(=O)C4[C@@]5(C)CC[C@H](O)C(C)(C)C5CC[C@]43C)[C@H]12 (some centres undefined)	MCF10A rerep inconclusive
Cc1cccc(CSc2nc(-c3cccc(C)c3)nc3c2Cc2c(CO)cnc(C)c2O3)c1	none (no result: MCF10A rerep, IL1B secr inh, SW480 rerep)
CC(=O)Nc1ccc(/C=N/Nc2nc3ccccc3[nH]2)cc1	KB-3-1 tox 23µM, IL1B secr inh -94
CC(C)CNC(=S)N1CCC(C(=O)c2ccc3c(c2)OCCO3)CC1	none
COc1ccc(-n2c(SC(C)C(=O)Nc3ncc(Cl)cc3Cl)nc3ccccc32)cc1 (centres undefined)	MCF10A rerep inconclusive, KB-V1 MDR tox 2.1µM, KB-3-1 tox 21µM, SW480 rerep inconclusive
CCc1ccc2[nH]c(=O)c(CN(CCCN3CCOCC3)C(=O)Nc3cccc(Cl)c3)cc2c1	MCF10A rerep inconclusive, KB-V1 MDR tox inconclusive, KB-3-1 tox inconclusive, IL1B secr inh -62.4
CC(=NCc1ccco1)c1c(O)n(C2CCCCC2)c(=O)[nH]c1=O	KB-V1 MDR tox 5.8µM
COc1ccc(CC(NC(C)=O)C(=O)NC2CCN(c3nc(C)cc(C)c3C#N)CC2)cc1OC (centres undefined)	MCF10A rerep 0.58µM
Cc1cccc(NC(=O)C2CCN(c3cnccn3)CC2)c1	KB-3-1 tox inconclusive (no result: MCF10A rerep, IL1B secr inh, SW480 rerep)
COc1cccc(C(=O)Nc2ccc(Cl)c(C(F)(F)F)c2)c1	IL1B secr inh inconclusive
Cc1ccc(OCCNC(=O)C(=O)NCc2ccco2)cc1	MCF10A rerep 1.6µM, KB-V1 MDR tox inconclusive, KB-3-1 tox inconclusive, SW480 rerep 10µM
Cc1ccc2[nH]c(=O)c(CN(CCCN3CCOCC3)C(=O)NC3CCCCC3)cc2c1	KB-V1 MDR tox inconclusive, KB-3-1 tox inconclusive
CC(C)(C)c1ccc(C(=O)O/N=C(\N)c2ccccn2)cc1	IL1B secr inh -65, SW480 rerep inconclusive
O=C(NN1CCOCC1)c1ccc(Cl)s1	KB-3-1 tox inconclusive
CCCCCCCCN1C(=O)[C@H](CC(=O)N2CCSCC2)C[C@@]2(C(=O)OC)CCCCC=C12	KB-V1 MDR tox inconclusive, IL1B secr inh -68.0 (no result: MCF10A rerep, SW480 rerep)
CCn1c2c(c3cc(OCC(C)C)ccc31)CCCC2=O	IL1B secr inh inconclusive
O=C(Nc1cccc(Cl)c1)N(CCN1CCOCC1)Cc1ccccc1F	IL1B secr inh inconclusive
COC(=O)c1cc2cc(Cl)ccc2nc1SC	none
O=C(CN1CCN(Cc2ccccc2)CC1)Nc1cccc(S(=O)(=O)N2CCCCCC2)c1	KB-V1 MDR tox inconclusive, IL1B secr inh -69, SW480 rerep inconclusive
CC(C)C(=O)Nc1cccc(COc2ccc(CN(CCc3ccccc3)C(=O)OC(C)(C)C)cc2)c1	MCF10A rerep inconclusive, KB-V1 MDR tox inconclusive, SW480 rerep inconclusive
COc1cccc(CC2(CO)CCCN(Cc3ccc(OC)c(C)c3OC)C2)c1 (centres undefined)	MCF10A rerep inconclusive, KB-3-1 tox inconclusive
CCC(C)C(NS(=O)(=O)c1ccc(C)cc1)C(=O)N1CCOCCOCCOCC1 (centres undefined)	none
O=S(=O)(NCCc1ccc(Cl)cc1)c1cccc2cccnc12	none
COc1ccccc1NC(=O)Cn1nc(C(F)(F)F)c2c1CCCC2	KB-V1 MDR tox 20.6µM
COc1ccc(OC)c(C2CC(=O)c3c([nH]c(C(=O)OCC4CCCO4)c3C)C2)c1 (centres undefined)	MCF10A rerep 15µM, KB-V1 MDR tox inconclusive, KB-3-1 tox 9.2µM, SW480 rerep inconclusive
Cc1ccc(Cl)cc1N1CCN(C(=O)CCCn2c(=O)[nH]c3ccc(Br)cc3c2=O)CC1	KB-V1 MDR tox inconclusive (no result: MCF10A rerep, IL1B secr inh, SW480 rerep)
Cc1cc(O)c(C(C[N+](=O)[O-])c2ccc(Cl)cc2)c(=O)o1 (centres undefined)	none
CCn1nc(C)cc1C(=O)Sc1cccc(Cl)c1	MCF10A rerep 23µM
COCc1cn(CC(C)n2c(=O)c3ccccc3n2Cc2cc(C(C)C)no2)nn1 (centres undefined)	none (no result: MCF10A rerep, SW480 rerep)
